Compound activity deposited in PubChem BioAssay by The Scripps Research Institute Molecular Screening Center.
IDE cell inh = human IDE inhibitors in live cells, primary screen, fluorescence polarization, HEK cells, FAbetaB substrate | 320,000 compounds, 0.41% hits | FAbetaB cleavage | Insulin-degrading enzyme (Homo sapiens), P14735 | inhibition, % at 5.59 µM | AID 434962, 2010;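 active = percent inhibition above the average of all tested compounds plus 3 SD, set per screening campaign, cut at about 16% in these data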;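 note: IDE supplied by intact live HEK cells; FP after avidin binding of uncleaved biotin substrate so inhibition keeps polarization high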
IDE cell activ = human IDE activators in live cells, primary screen, fluorescence polarization, HEK cells, FAbeta-B substrate; Insulin-degrading enzyme (Homo sapiens), P14735; FAbeta-B cleavage; 0% vehicle, 100% cell-free pure enzyme wells; activation, % at 5.96 µM; 340,000 compounds, 0.073% hits;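 active = activation above the mean of all tested compounds plus 3 SD, set per screening campaign, cut at about 17% in these data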
TLR9-MyD88 block = inhibitors of TLR9-MyD88 association in cells, primary screen, cell-based, CHO, BLA complementation, fluorescence | 340,000 compounds, 0.21% hits | CCF4 FRET ratio | Toll-like receptor 9 (Homo sapiens) + Myeloid differentiation primary response protein … | inhibition, % at 4.98 µM;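 active = inhibition above the mean over all tested compounds plus 3 SD, cut at about 21% in these data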
NOD2 RIPK2 PPI = NOD2-RIPK2 binding disruptors in cells, primary screen, fluorescence, CHO cells, BLA complementation | inhibition, % at 4.98 µM | Receptor-interacting serine/threonine-protein kinase 2 (Homo sapiens), O43353 | 360,000 compounds, 0.38% hits | AID 624267, 2012 | CCF4 ratio; in the data active = inhibition above about 21%
TLR4 MyD88 comp = inhibitors of TLR4-MyD88 association in cells, primary screen, cell-based, HeLa CL3-4, BLA complementation, FRET ratio; Toll-like receptor 4 (Homo sapiens) + Myeloid differentiation primary response protein …; HeLa CL3-4 TLR4/MyD88 BLA complementation; inhibition, % at 8.4 µM; 200,000 compounds, 0.18% hits; AID 861, 2007; in the data active = inhibition above about 25%
IDE cell inh cf = human IDE inhibitors in live cells, confirmation, fluorescence polarization, HEK cells, FAbetaB substrate; inhibition, % at 5.59 µM; AID 435028, 2010; shares compounds with IDE cell inh; FAbetaB cleavage; 1,200 compounds, 51% hits;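 active = mean inhibition across triplicate wells above the cutoff set by the earlier primary insulin-degrading enzyme screen, cut at about 16% in these data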
HEK293 tox = cytotoxicity in HEK cells, cytotoxicity control for IDE inhibitor project, cell-based, luminescence. shares compounds with IDE cell inh. HEK293 cytotoxicity, ATP luminescence. inhibition, % at 5.59 µM. 1,200 compounds, 28% hits. AID 449730, 2010; in the data active = inhibition above about 22%
Large screens that a line does not name were inactive (follow-up assays come after a bar, where shown). In the library only some 0.87% were active in any assay of this set; here they are far more common.

CCOc1ccc(NC(=O)CSc2nc3c(c(=O)n2C)SC(C)C3)cc1 (configuration not stated)	IDE cell inh 16 | IDE cell inh cf inactive | HEK293 tox inactive
CC1=CC(C)(C)Nc2ccc(OC(=O)C(C)N3C(=O)c4ccccc4C3=O)cc21 (configuration not stated)	IDE cell inh 25.7 | IDE cell inh cf 24.2 | HEK293 tox 76.2
COc1cc(C(=O)N2CCN(C(=O)C3COc4ccccc4O3)CC2)cc(OC)c1OC (configuration not stated)	IDE cell inh 23.0 (no result: TLR4 MyD88 comp) | IDE cell inh cf inactive | HEK293 tox inactive
COc1cc(/C=C(\C#N)c2nc3ccccc3[nH]2)cc(OC)c1O	IDE cell inh 92.0 | IDE cell inh cf 25.9 | HEK293 tox inactive
C[C@@H]1COC(=O)[C@H](Cc2ccc(F)cc2)C/C=C\C[C@@H](CC(=O)NCCO)C(=O)N1	none (no result: TLR4 MyD88 comp)
CCOC(=O)N1CCN(C(C(=O)NC2CCCC2)c2ccco2)CC1 (configuration not stated)	none (no result: IDE cell inh, IDE cell activ, TLR9-MyD88 block, TLR4 MyD88 comp)
CC(=Nc1cccc(O)c1)c1sc2ccccc2c1O	IDE cell inh 27 | IDE cell inh cf 65 | HEK293 tox inactive
COc1ccc(CCNC(=O)COC(=O)c2ccco2)cc1OC	none
COc1ccc2[nH]c3c(=O)n(/N=C/c4ccc(OC)c(CN5CCCC5)c4)c(C)nc3c2c1	IDE cell inh 17 (no result: TLR4 MyD88 comp) | IDE cell inh cf inactive | HEK293 tox inactive
CN(C(=O)COC(=O)Cn1cnc2ccccc21)C1CCCCC1	none (no result: TLR4 MyD88 comp)
Cc1ccc(S(=O)(=O)N2CCCN(C(=O)c3cc4ccccc4[nH]3)CC2)cc1	IDE cell inh 16.4 (no result: TLR4 MyD88 comp) | IDE cell inh cf inactive | HEK293 tox inactive
Cn1c(N/N=C/c2c[nH]c3ccccc23)nc2ccccc21	IDE cell inh 29.2 | IDE cell inh cf inactive | HEK293 tox 62.7
COc1cc(NS(=O)(=O)c2csc(C(N)=O)c2)cc(OC)c1	none (no result: TLR4 MyD88 comp)
Cc1cc(C)c2c(N)c(C(=O)NN)sc2n1	none (no result: TLR4 MyD88 comp)
CN1CCS/C1=C/C=C1\SC(=S)N(CC(=O)O)C1=O	IDE cell inh 60 | IDE cell inh cf 75 | HEK293 tox inactive
Cc1cc(C(=O)N2CC=C(c3ccccc3)CC2)c2ccccc2n1	none (no result: TLR4 MyD88 comp)
COc1cc(/C=C(\C#N)c2nc3ccccc3[nH]2)ccc1Oc1ccc([N+](=O)[O-])cn1	none
O=C(NCc1ccncc1)c1cc(-c2ccc(Cl)cc2)oc1C(F)(F)F	none (no result: TLR4 MyD88 comp)
Cc1csc(NC(=O)c2cc3c(s2)-c2ccccc2OC3)n1	none
Cc1ccc(Nc2n[nH]c(=S)s2)cc1C	none (no result: IDE cell inh, IDE cell activ, TLR4 MyD88 comp)
CC(C)/C=C1\CC/C(=C\c2ccc(N(C)C)cc2)C1=O	IDE cell inh 68 | IDE cell inh cf 144 | HEK293 tox inactive
Cn1c(SCCOc2ccc(Cl)cc2)nnc1-c1ccncc1	IDE cell inh 44 | IDE cell inh cf inactive | HEK293 tox inactive
O=C(c1cc(COc2ccc(F)cc2F)on1)N1CCSCC1	none
CC(NC(=O)c1ccc(N(C)C)c([N+](=O)[O-])c1)c1ccc(-n2ccnc2)cc1 (configuration not stated)	IDE cell inh 19 (no result: TLR4 MyD88 comp) | IDE cell inh cf inactive | HEK293 tox inactive
CCCCNC(=O)C1(C)CCN1C(=O)c1ccc2c(c1)CCO2 (configuration not stated)	none (no result: IDE cell inh, IDE cell activ, TLR9-MyD88 block, TLR4 MyD88 comp)
